Test results taken from PubChem BioAssay (EPA / NIEHS).
Values joined by “and” are separate entries in the source; they are usually repeats but may differ in a detail not shown here. Identical values can stand only once. Inconclusive results are not listed. Active and inactive are the calls of the source. Rule for the calls: active = hit-call score of the fitted dose curve at least 0.9, where 1 is the maximum; inconclusive = response in the unintended direction; inactive = score below 0.9.

Experiments:
[1] = TOX21_p53_BLA_p2_viability: Viability Assessment in the Tox21 HCT-116 p53 Agonism Beta-lactamase Assay, Phase 2 (AID 2283591);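 note: compound exposure lasted 16 h at 37 °C; actives lower the ATP signal meaning cytotoxicity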
Method in brief: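 HCT116 p53-bla cells, 4000/well, dosed after 5 h plating (217-fold dilution of DMSO stocks) and incubated 16 h at 37C. Viability taken as cellular ATP by CellTiter-Glo luminescence after 30 min RT; signal loss marks cytotoxicity.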

[2] = target: Cellular tumor antigen p53 (Homo sapiens) (UniProt P04637); test: TOX21_p53_BLA_p2_ratio: Tox21 HCT-116 p53 Agonism Beta-lactamase Assay, Ratio, Phase 2 (AID 2283592)
Cellular tumor antigen p53 (Homo sapiens), sequence (P04637 whole entry, looked up): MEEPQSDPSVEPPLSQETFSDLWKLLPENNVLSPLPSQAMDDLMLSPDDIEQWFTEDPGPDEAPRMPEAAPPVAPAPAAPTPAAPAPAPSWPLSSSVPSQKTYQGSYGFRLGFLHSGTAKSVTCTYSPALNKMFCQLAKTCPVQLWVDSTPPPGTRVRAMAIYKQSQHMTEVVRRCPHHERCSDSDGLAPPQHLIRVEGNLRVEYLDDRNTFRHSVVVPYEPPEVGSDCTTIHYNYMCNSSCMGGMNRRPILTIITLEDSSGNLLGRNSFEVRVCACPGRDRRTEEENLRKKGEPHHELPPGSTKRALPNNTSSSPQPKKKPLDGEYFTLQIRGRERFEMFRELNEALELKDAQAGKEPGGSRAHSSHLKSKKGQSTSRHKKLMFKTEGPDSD
Method in brief: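 Ratio endpoint: beta-lactamase cleavage of CCF4-AM, blue (460 nm) over green (530 nm). HCT116 reporter line; 16 h treatment, 37C; substrate 2 h RT.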

[3] = TOX21_p53_BLA_p3_viability: Viability Assessment in the Tox21 HCT-116 p53 Agonism Beta-lactamase Assay, Phase 3 (AID 2283593);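 note: cells exposed to compound for 16 h before reading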
Method in brief: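 HCT116 cells, 4000/well, dosed 5 h after plating by pin transfer (217-fold dilution from DMSO stock) and incubated 16 h at 37C, 5% CO2. Viability read as ATP luminescence with CellTiter-Glo after 30 min at room temperature.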

[4] = target: Cellular tumor antigen p53 (Homo sapiens) (UniProt P04637); test: TOX21_p53_BLA_p3_ratio: Tox21 HCT-116 p53 Agonism Beta-lactamase Assay, Ratio, Phase 3 (AID 2283596)
Method in brief: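 Cells were seeded at 4000/well, rested 5 h at 37C, then dosed with DMSO compound solutions (217-fold dilution) for 16 h. CCF4-AM substrate was loaded for 2 h at room temperature, and the 460/530 nm emission ratio was fitted for gain of signal versus DMSO.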

[5] = TOX21_p53_BLA_p4_viability: Viability Assessment in the Tox21 HCT-116 p53 Agonism Beta-lactamase Assay, Phase 4 (AID 2283597);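 note: hits lower the luminescence signal meaning cytotoxicity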
Method in brief: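 Cytotoxicity was inferred from loss of CellTiter-Glo luminescence. HCT116 cells had been dosed with compounds after 5 h plating, incubated 16 h at 37C and 5% CO2, and exposed to the CCF4-AM substrate for 2 h.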

[6] = target: Cellular tumor antigen p53 (Homo sapiens) (UniProt P04637); test: TOX21_p53_BLA_p5_ratio: Tox21 HCT-116 p53 Agonism Beta-lactamase Assay, Ratio, Phase 5 (AID 2283599)
Method in brief: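 HCT-116 p53-bla cells (4000/well) plated 5 h, dosed with compound (217-fold DMSO dilution) for 16 h at 37 C; CCF4-AM substrate 2 h at room temperature. Activity is the 460/530 nm emission ratio (405 nm excitation), fitted in gain-of-signal direction versus DMSO.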

[7] = TOX21_p53_BLA_p5_viability: Viability Assessment in the Tox21 HCT-116 p53 Agonism Beta-lactamase Assay, Phase 5 (AID 2283600)
Method in brief: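 Luciferase-coupled ATP quantitation of cells treated for 16 h (37C, 5% CO2) with test chemicals delivered in DMSO via a 217-fold dilution; 4000 cells/well; reagent incubated 30 min at room temperature before luminescence reading.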

[8] = target: Cellular tumor antigen p53 (Homo sapiens) (UniProt P04637); test: TOX21_p53_BLA_p4_ratio: Tox21 HCT-116 p53 Agonism Beta-lactamase Assay, Ratio, Phase 4 (AID 2283601)
Method in brief: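 HCT-116 p53 beta-lactamase reporter cells (4000/well) preincubated 5 h, then compound (217-fold dilution of DMSO stock) for 16 h at 37C. CCF4-AM substrate added 2 h at room temperature; 460/530 nm emission ratio fitted upward versus DMSO.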

| Compound | AC50 [1] | AC50 [2] | AC50 [3] | AC50 [4] | AC50 [5] | AC50 [6] | AC50 [7] | AC50 [8] | outcome [1] | outcome [2] | outcome [4] | outcome [5] | outcome [6] | outcome [7] | outcome [8] | outcome [3] |
| --- | --- | --- | --- | --- | --- | --- | --- | --- | --- | --- | --- | --- | --- | --- | --- | --- |
| CC1(COc2ccc(CC3SC(=O)NC3=O)cc2)CCCCC1 (stereo not drawn) | 28.8 µM (active) | 36.7 µM (active) | 35.1 µM (active) | 27.1 µM (active) | 18.6 µM (active) | 27.6 µM (active) | 21.6 µM (active) | 34.7 µM (active) | – | – | – | – | – | – | – | – |
| CC(C)[C@@H]1CC[C@@H](C)C[C@H]1OC(=O)c1ccccc1O | – | – | 37.3 µM (active) | – | – | – | – | – | inactive | inactive | inactive | inactive | inactive | inactive | inactive | – |
| N#CCc1cccc(C(F)(F)F)c1 | – | – | – | – | – | – | – | – | inactive | inactive | inactive | inactive | inactive | inactive | inactive | inactive |
| CCN(CC)c1ccc(C(=C2C=CC(=[N+](CC)CC)C=C2)c2ccccc2)cc1 | 1.81 µM (active) | 4.15 µM (active) | 2.75 µM (active) | 6.97 µM (active) | 1.94 µM (active) | 9.22 µM (active) | 2.93 µM (active) | 11.1 µM (active) | – | – | – | – | – | – | – | – |
| O=C(CS)Nc1ccccc1 | – | – | – | – | – | – | – | – | inactive | inactive | inactive | inactive | inactive | inactive | inactive | inactive |
| CC1(C)C[C@@H]1C(=O)N/C(=C\CCCCSC[C@H](N)C(=O)O)C(=O)O | – | – | – | – | – | – | – | – | inactive | inactive | inactive | inactive | inactive | inactive | inactive | inactive |
| Oc1ccc(Cl)cc1Sc1cc(Cl)ccc1O | 31.3 µM (active) and 23 µM (active) | 31.8 µM (active) and 8.26 µM (active) | 46 µM (active) and 23 µM (active) | 46 µM (active) and 21.2 µM (active) | 53.9 µM (active) and 15.2 µM (active) | 72.3 µM (active) and 32.1 µM (active) | 70.2 µM (active) and 23 µM (active) | 65 µM (active) and 28.6 µM (active) | – | – | – | – | – | – | – | – |
| O=C(Nc1ccc(Br)cc1)c1cc(Br)c(Br)s1 | 23 µM (active) | – | 32.2 µM (active) | 18.8 µM (active) | 19.5 µM (active) | 19.9 µM (active) | – | – | – | inactive | – | – | – | inactive | inactive | – |
| CCCCCCCCCCCCCC[n+]1ccc(C)cc1 | – | 20.1 µM (active) | – | 27.5 µM (active) | – | – | – | – | inactive | – | – | inactive | inactive | inactive | inactive | inactive |
| CCN(CC)CCCN(c1ccccc1)C1Cc2ccccc2C1 | 9.12 µM (active) | 23.3 µM (active) | 26.6 µM (active) | 36.3 µM (active) | 2.11 µM (active) | 36.7 µM (active) | 30.6 µM (active) | 23 µM (active) | – | – | – | – | – | – | – | – |
| CSc1nc2cc(Oc3cccc(Cl)c3Cl)c(Cl)cc2[nH]1 | 14.5 µM (active) | 33.3 µM (active) | 22.6 µM (active) | 33.9 µM (active) | 33.2 µM (active) | – | – | 20.5 µM (active) | – | – | – | – | inactive | inactive | – | – |
| COc1cc([C@@H]2c3cc4c(cc3C(O[C@@H]3O[C@@H]5COC(c6cccs6)O[C@H]5[C@H](O)[C@H]3O)C3COC(=O)[C@@H]32)OCO4)cc(OC)c1O (stereo partly drawn) | – | 0.717 µM (active) | – | 0.939 µM (active) | – | 0.886 µM (active) | – | 0.841 µM (active) | inactive | – | – | inactive | – | inactive | – | inactive |
| CC(C)=CCOc1ccc(/C=C/C(=O)c2ccc(OCC=C(C)C)cc2OCC(=O)O)cc1 | 8 µM (active) | 6.92 µM (active) | 14.9 µM (active) | 13.8 µM (active) | 7.92 µM (active) | 9.9 µM (active) | – | 7.21 µM (active) | – | – | – | – | – | inactive | – | – |
| CO[C@H]1C[C@H](O[C@@H]2/C(C)=C/C[C@@H]3C[C@@H](C[C@]4(CC[C@H](C)[C@@H](C5CCCCC5)O4)O3)OC(=O)[C@@H]3C=C(C)/C(=N/O)[C@H]4OC/C(=C\C=C\[C@@H]2C)[C@]43O)O[C@@H](C)[C@@H]1O | – | – | – | – | 40.7 µM (active) | – | – | – | inactive | inactive | inactive | – | inactive | inactive | inactive | inactive |
| CC(C)NCC1CCc2cc(CO)c([N+](=O)[O-])cc2N1 (stereo not drawn) | – | – | – | – | – | – | – | – | inactive | inactive | inactive | inactive | inactive | inactive | inactive | inactive |
| CN(C)CCCN1c2ccccc2Sc2ccc(C(F)(F)F)cc21 | – | – | – | 11.1 µM (active) | 36.2 µM (active) | – | – | 10.1 µM (active) | inactive | inactive | – | – | inactive | inactive | – | inactive |
| CCCCCCCCOc1ccccc1C(=O)Nc1ccc(C(=O)OCC[N+](C)(CC)CC)cc1 | 28.9 µM (active) | – | 30.5 µM (active) | – | 19 µM (active) | – | 32.8 µM (active) | – | – | inactive | inactive | – | inactive | – | inactive | – |
| COc1ccc(C(=O)CC(=O)c2ccc(C(C)(C)C)cc2)cc1 | – | 18.5 µM (active) | – | – | – | – | – | – | inactive | – | inactive | inactive | inactive | inactive | inactive | inactive |
| CC1=C2[C@H](/C=C(\C)C(=O)O)CC[C@@H](C)[C@H]2CC1 | – | – | – | – | – | – | – | – | inactive | inactive | inactive | inactive | inactive | inactive | inactive | inactive |
| CCCN(CCc1cccs1)[C@H]1CCc2c(O)cccc2C1 | – | – | – | – | – | – | – | – | inactive | inactive | inactive | inactive | inactive | inactive | inactive | inactive |
| C=CC(=O)OCC1CC2CC1C1CCC(COC(=O)C=C)C21 (stereo not drawn) | 65.8 µM (active) | 55.2 µM (active) | – | – | 64.1 µM (active) | 74.8 µM (active) | – | 53 µM (active) | – | – | inactive | – | – | inactive | – | inactive |
